Screens: PubChem, several laboratories
A selection: hits, their analogues and other compounds. The true share with any hit is near 2.6%.
TWEAK-Fn14 inh – inhibitors of TWEAK-Fn14 interaction signaling. inhibition, % at 10 µM. actives 2% (n = 360,000). AID 1159606. TWEAK-stimulated Fn14 reporter cells, luciferase luminescence, 8 h; in the data active = inhibition above about 50%
TROY NFkB inh – blocks TROY-dependent signaling in reporter cells. inhibition, % at 10 µM. actives 0.98% (n = 360,000). Q293 LMP1-TROYcd NF-kB luciferase reporter, 4 h;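 active = compounds whose plate-normalised and pattern-corrected inhibition of the luciferase reporter signal at the single screening dose is 50% or more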
EWS-Fli inh – inhibitors of EWS/Fli oncoprotein transcriptional activity | A673 NR0B1-luciferase reporter, viability-normalised | inhibition, % at 12.6 µM | actives 0.67% (n = 350,000);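 active = mean inhibition of at least 50% after viability correction, with every replicate also passing that limit; inconclusive = mean reaches 50% but only one of two replicates passes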;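 also: firefly luciferase signal divided by Alamar Blue viability fluorescence both relative to DMSO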
LGR2 inh – inhibitors of bursicon-induced Drosophila LGR2 receptor cAMP signaling; HEK293 LGR2, CRE-luciferase, bursicon-stimulated, 4 h; inhibition, % at 9.99 µM; actives 0.35% (n = 380,000); AID 720647;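 active = drop in luminescence signal, shown as inhibition above about 50% in the replicate tests, limit read from the data, passing the limit was not always enough; inconclusive = probably only some replicates passing the limit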;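 also: agonist challenge used bursicon conditioned medium at about half maximal strength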
LMP1 NFkB inh – Epstein-Barr LMP1 NF-kappaB reporter inhibition; LMP1-induced NF-kappaB luciferase reporter cells, luminescence; inhibition, % at 12.5 µM; actives 0.69% (n = 350,000); AID 504558; in the data active = inhibition above about 41%; inconclusive = no clear call, values can overlap the other calls
Large screens that a line does not name were inactive.

CCOC(=O)c1c(NC(=S)N2CCCCC2)sc2c1CCN(C(=O)OCC)C2	none (no result: LGR2 inh, LMP1 NFkB inh)
COc1ccc(C(=O)Nc2cccc(/C=C/c3nc4ccccc4c(=O)[nH]3)c2)cc1	TWEAK-Fn14 inh 57
Cn1c(SCC(=O)N/N=C/c2ccc([N+](=O)[O-])s2)nnc1-c1ccccc1	TWEAK-Fn14 inh 58.3
C[C@H](CO)N1C[C@H](C)[C@H](CN(C)C(=O)Nc2ccc(C(F)(F)F)cc2)OCCCC[C@H](C)Oc2ccc(NC(=O)c3ccccc3)cc2C1=O	none (no result: TWEAK-Fn14 inh, TROY NFkB inh, LMP1 NFkB inh)
COc1ccc(NC2=NCC(Cc3ccc(Br)cc3)S2)cc1 (configuration not stated)	LMP1 NFkB inh 66
N#Cc1cnn(CC2CCCCC2)c1N	TWEAK-Fn14 inh 61 (no result: TROY NFkB inh, EWS-Fli inh, LGR2 inh)
CN(C)c1cccc(F)c1C(=O)NC(=O)Nc1ccc(Cl)cc1	EWS-Fli inh 53
CN1CCN(CC(=O)N2N=C(c3cccs3)CC2c2ccco2)CC1 (configuration not stated)	none
Cc1cccc(/C(N)=N/OC(=O)c2ccc3c(c2)OCO3)c1	TWEAK-Fn14 inh 63, LGR2 inh 54 (no result: EWS-Fli inh)
CCCN1C[C@@H](C)[C@H](OC)CN(C)C(=O)c2ccc(NC(=O)c3cccc(OC)c3)cc2OC[C@@H]1C	none (no result: TWEAK-Fn14 inh, TROY NFkB inh, LMP1 NFkB inh)
Cn1c(=O)c2[nH]c(CCCCCCCCc3nc4ccccc4[nH]3)nc2n(C)c1=O	TWEAK-Fn14 inh 70
c1coc(C2=NC(c3ccco3)C(c3ccco3)N2)c1 (configuration not stated)	TWEAK-Fn14 inh 64 (no result: EWS-Fli inh, LGR2 inh)
CCc1nc2ccccc2c(C(=O)OCC(=O)Nc2cccc(S(=O)(=O)NC3=NCCCCC3)c2)c1C	TWEAK-Fn14 inh 80, TROY NFkB inh 60
COc1ccc(C[C@H]2CCn3cc(nn3)COC[C@H](c3ccccc3)NC2=O)cc1	none (no result: TWEAK-Fn14 inh, TROY NFkB inh, LMP1 NFkB inh)
CO[C@H]1CN(C)C(=O)c2cc(NC(=O)c3cccc(Oc4ccccc4)c3)ccc2OC[C@@H](C)NC[C@H]1C	none (no result: TWEAK-Fn14 inh, TROY NFkB inh, LMP1 NFkB inh)
O=C(CCS(=O)(=O)c1ccc(Cl)cc1)Nc1nccs1	TROY NFkB inh 57
CCC(=O)/C=C1/Sc2ccccc2N1CC	none (no result: EWS-Fli inh)
CCC(=O)N(C)C[C@@H]1Oc2cc(C#C[C@@H](C)O)ccc2S(=O)(=O)N([C@H](C)CO)C[C@@H]1C	none (no result: TWEAK-Fn14 inh, TROY NFkB inh, LMP1 NFkB inh)
CC[C@@H](C(=O)[C@@H](C)[C@@H](O)[C@H](C)CCc1ccc(C)c(O)c1C(=O)O)[C@H]1O[C@](CC)([C@H]2CC[C@](O)(CC)[C@H](C)O2)C[C@@H]1C	TWEAK-Fn14 inh 85.8, TROY NFkB inh 76.4, LGR2 inh 70.5
O=C(Nc1cccn(Cc2c(Cl)cccc2Cl)c1=O)c1ccccc1Cl	none (no result: EWS-Fli inh)
CN(C)S(=O)(=O)c1cc(NC(=O)CSc2nn(-c3ccc(Cl)cc3)c(=S)s2)ccc1Cl	TWEAK-Fn14 inh 83 (no result: EWS-Fli inh)
O=C(Nc1ccccc1)N1CC(=O)N2[C@@H](CO)[C@H](c3ccc(C#CC4CCCCC4)cc3)[C@@H]2C1	none (no result: TWEAK-Fn14 inh, TROY NFkB inh, LMP1 NFkB inh)
CC1CCCN(C(=O)c2ccc(S(=O)(=O)N3CCC(c4nc5ccccc5s4)CC3)cc2)C1 (configuration not stated)	TWEAK-Fn14 inh 57, TROY NFkB inh 52 (no result: EWS-Fli inh, LGR2 inh)
Cc1ccc(-n2ncc(Br)c(Br)c2=O)cc1	TWEAK-Fn14 inh 78, TROY NFkB inh 69 (no result: EWS-Fli inh, LGR2 inh)
C/C=C/c1ccc2c(c1)O[C@H](CN(C)C(=O)C1CCOCC1)[C@@H](C)CN([C@H](C)CO)S2(=O)=O	none (no result: TWEAK-Fn14 inh, TROY NFkB inh, LMP1 NFkB inh)
CCOC(=O)N1CCN(S(=O)(=O)c2ccc(Cl)cc2)CC1	none
C[C@@H]1CN([C@@H](C)CO)C(=O)c2cc(-c3ccc(C#N)cc3)cnc2O[C@@H]1CN(C)C(=O)c1ccccc1	none (no result: TWEAK-Fn14 inh, TROY NFkB inh, LMP1 NFkB inh)
C[C@@H]1CCCCO[C@@H](CN(C)C(=O)Nc2ccccc2)[C@H](C)CN([C@@H](C)CO)C(=O)c2cc(NC(=O)Nc3cccc4ccccc34)ccc2O1	none (no result: TWEAK-Fn14 inh, TROY NFkB inh, LMP1 NFkB inh)
Cc1noc(C)c1S(=O)(=O)Nc1ccc2c(c1)C(=O)N([C@@H](C)CO)C[C@@H](C)[C@@H](CN(C)C)OCCCC[C@H](C)O2	none (no result: TWEAK-Fn14 inh, TROY NFkB inh, LMP1 NFkB inh)
CC(=O)Nc1ccc(-c2csc(NC(=O)C3CC(=O)N(c4ccc5c(c4)OCCO5)C3)n2)cc1 (configuration not stated)	none
CC(C)NC(=O)N(C)C[C@H]1Oc2ncc(C#CCc3ccccc3)cc2C(=O)N([C@H](C)CO)C[C@@H]1C	none (no result: TWEAK-Fn14 inh, TROY NFkB inh, LMP1 NFkB inh)
COC(=O)/C=c1\sc2ncnn2c1=O	TWEAK-Fn14 inh 74 (no result: TROY NFkB inh, EWS-Fli inh)
Cc1ccc2[nH]c(C(=O)NN=C3CCCCC3)c(-c3ccccc3)c2c1	TWEAK-Fn14 inh 51
O=C(C1CCC1)N1C[C@@H]2[C@H](c3ccccc31)[C@@H](CO)N2C(=O)c1ccccc1F	none (no result: TWEAK-Fn14 inh, TROY NFkB inh, LMP1 NFkB inh)
c1ccc(OCCSc2nnc3sc4ccccc4n23)cc1	TWEAK-Fn14 inh 91, TROY NFkB inh 67, EWS-Fli inh 60, LGR2 inh 92, LMP1 NFkB inh 70
O=C(Nc1c(F)cccc1F)c1cnc(N2CCN(c3ccccn3)CC2)c2ccccc12	TWEAK-Fn14 inh 60 (no result: EWS-Fli inh, LGR2 inh)
COc1cccc(/C=C2\CCc3ccccc3C2=O)c1	TWEAK-Fn14 inh 61
